From PubChem BioAssay (NCI)
Values joined by “and” are separate entries in the source; they are usually repeats but may differ in a detail not shown here. Equal values may be shown once. Compounds without any hit were thinned out: in the full panel of roughly 83,000, 20% have a hit.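 Single-concentration screen, 48 h exposure, 96-well plates. Endpoint: percent growth. Below 10 = active.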 Active and inactive are the calls of the source.

These compounds were tested on HL-60(TB) leukemia (assay: NCI-60 one-dose screen, 48 h (100 = growth as untreated, 0 = no growth, -100 = all killed)). Settings: 10 µM unless noted.
For COc1ccc(-c2csc(NC(=O)CSc3nc(-c4ccccc4)cc(=O)[nH]3)n2)cc1, the growth was 52.4% (inactive). CCCCOC(=O)OCc1cc(=O)c(O)co1 was tested, and the growth was 95.2% (inactive). In the case of Nc1cc(-c2cccc(OC(F)(F)F)c2)nc2ccc(N3CCCC3)cc12, the growth is reported as -35.5% (active) and -28.5% (active) and -11.6% (active). In the case of CC1=C(/C=C/C(C)=C/C=C/C(C)=C/CO)C(C)(C)CCC1, the growth is reported as 103% (inactive). In the case of C=C(C)[C@@H]1CC[C@]2(COCCC#N)CC[C@]3(C)[C@H](CC[C@@H]4[C@@]5(C)Cc6c([nH]c7ccccc67)C(C)(C)[C@@H]5CC[C@]43C)[C@@H]12, the growth is reported as 101% (inactive). COC(=O)/C=C/c1cc(OC(C)=O)c2c(c1)[C@@H](C(=O)OC)[C@H](c1ccc(OC(C)=O)c(OC(C)=O)c1)O2 was tested, and the growth was -42.8% (active). For O=C(CSc1nc2ccc([N+](=O)[O-])cc2[nH]1)Nc1cccc(C(F)(F)F)c1, the growth was 0.11% (active). With CCCCCCN1C(=O)CN=C1Nc1ccc2cc3ccc(NC4=NCC(=O)N4CCCCCC)cc3nc2c1 the growth was 50.1% (inactive). Cc1ncsc1CCO was tested, and the growth was 99.9% (inactive) and 89.9% (inactive). With CN(C)C(C)(C)CC(C)(C)C the growth was 71.8% (inactive). For Cc1ccc(CNc2ccc(Cl)cc2NCc2ccc(C)c(O)c2)cc1O, the growth was 8.41% (active). For CC(=O)N1N=C(c2ccc(Cl)cc2)CC1c1cn(-c2ccccc2)nc1-c1ccc([N+](=O)[O-])cc1 (centres undefined), the growth was 121% (inactive). With O=C(O)/C(=C\c1ccc(Cl)cc1)c1ccc(Cl)cc1 the growth was 53.3% (inactive). In the case of COc1cc(OC)c(/C=C/C(=O)c2c(OC)cc(OC)cc2OC)c(OC)c1, the growth is reported as -25.1% (active). With COC(=O)/C=C1/SC(=Nc2cccc(OC)c2)N(CCc2c[nH]c3ccc(O)cc23)C1=O the growth was 59.8% (inactive). With NCCCCCC(=O)O the growth was 114% (inactive) and 92.6% (inactive) and 77.6% (inactive). For O=C(Nc1ccc(CN2CCOCC2)cc1)c1ccc(-c2cc(Cl)ccc2Cl)o1, the growth was 28.8% (inactive). With O=C1C=CC[C@H](/C=C/c2ccccc2)O1 the growth was 13.5% (inactive) and -34.5% (active). With COc1ccc(/C=C2\Oc3cc(OCCN4CCC(Cc5ccccc5)CC4)ccc3C2=O)cc1OC the growth was 99.7% (inactive). In the case of Cc1c(C(=O)N[C@@H](Cc2ccccc2)C(=O)C(=O)NCCc2ccccc2)[nH]c2ccccc2c1=O, the growth is reported as 98% (inactive). For C/C(=N\O)c1ccc(NC(=O)CSc2nnc(-c3ccccc3)n2-c2ccccc2)cc1, the growth was 90.4% (inactive). With O=C1Nc2ccccc2[C@]12CC(c1ccccc1)=NN2 the growth was -15.8% (active). In the case of Cc1cc(Nc2ccc(C)c(Cl)c2)n2nc(C(F)(F)F)nc2n1, the growth is reported as 100% (inactive). For COc1ccc(-n2nnc(C(=O)NCCc3c[nH]c4ccc(F)cc34)c2C)cc1, the growth was 86.9% (inactive). For COc1cc(C2c3cc(OC(C)=O)c(OC)cc3CC3C(=O)OCC32)ccc1OC(C)=O (centres undefined), the growth was 71.7% (inactive). O=[N+]([O-])c1cccc2ccc(N/N=C/c3ccccc3O)nc12 was tested, and the growth was 40.7% (inactive) and 50.5% (inactive). With C/C(=C\CCc1ccoc1)CC/C=C(\C)CCCC1COC(=O)C1 (centres undefined) the growth was 95.8% (inactive). In the case of CCOC(=O)c1sc2ncc(-c3ccc(OC)cc3)n2c1C, the growth is reported as 86.5% (inactive). COC1(OC)N=C(N)C2(C#N)C3(C(=O)Nc4ccccc43)C12C#N (centres undefined) was tested, and the growth was 72.5% (inactive). CCC(C)C1(C2CCCC2)NC(=O)NC1=O (centres undefined) was tested, and the growth was 63.4% (inactive) and 98.2% (inactive). With Cc1cc(N2CCOCC2)nc(N2CCOCC2)n1 the growth was 97.9% (inactive). With CC(=O)OC1Oc2ccccc2-c2oc(=O)c(-c3cc(=O)oc4cc(O)ccc34)cc21 (centres undefined) the growth was 47% (inactive). In the case of O=C(O)CC(Cl)C(Cl)CC(=O)O (centres undefined), the growth is reported as 99.5% (inactive). With COc1ccc(C(=O)C2C(c3ccc(OC)cc3)CN(C)C23C(=O)Nc2ccccc23)cc1 (centres undefined) the growth was 99.1% (inactive). COc1cc(-c2nn(-c3ccc(NC(=O)NCCCNC(=O)c4ccccc4)cc3)cc2-c2ccncc2)ccc1Cl was tested, and the growth was -0.104% (active). O=C(O)CNC(=O)C1(N2C(=O)c3ccccc3C2=O)CCCC1 was tested, and the growth was 90.6% (inactive). For CCN(CC)c1ccc(C(=N)c2ccc(N(CC)CC)cc2)cc1, the growth was -23.4% (active). Cc1ccc([C@@H]2C[C@H](O)Cc3ccccc3N2)s1 was tested, and the growth was 121% (inactive). CCOc1ccc(NC(=S)N2CCC(CCCC3CCN(C(=S)Nc4ccc(OCC)cc4)CC3)CC2)cc1 was tested, and the growth was 68.9% (inactive).
